Source: PubChem (several laboratories)
Rows were chosen to be rich in hits. Some 1.3% of all compounds tested hit in one or more screens of this group.
SUMO HTRF inh: inhibitors of in vitro SUMOylation cascade, primary screen, biochemical, HTRF, uHTS. SUMO-conjugating enzyme UBC9 (Homo sapiens), P63279. inhibition, % at 35 µM. HTRF SUMOylation assay, SAE1/SAE2 + UBC9. actives 0.36% (n = 290,000); in the data active means inhibition above about 50%, passing the limit was not always enough
NCF1 inh: p47phox/p22phox peptide binding inhibitors, primary screen, biochemical, uHTS, NADPH oxidase regulatory subunit. actives 0.53% (n = 220,000). fluorescence polarization, 2 h. Neutrophil cytosol factor 1 (Homo sapiens), P14598. inhibition, % at 24.7 µM. AID 1274, 2008;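 further: 0% = p47phox with labelled peptide and 100% = labelled peptide alone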
14-3-3 Bad PPI: inhibitors of 14-3-3 zeta/Bad binding, primary screen, biochemical, TR-FRET, bovine 14-3-3 zeta; actives 0.71% (n = 220,000); TR-FRET 14-3-3zeta/Dy647-pBad peptide displacement, 1 h; inhibition, % at 21.7 µM; 14-3-3 protein zeta/delta (Bos taurus), P63103;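 active means inhibition above about 70%, limit read from the data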;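 further: 0% = full 14-3-3 plus peptide FRET controls and 100% = background without 14-3-3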
Target sequence (P63103 whole entry, looked up): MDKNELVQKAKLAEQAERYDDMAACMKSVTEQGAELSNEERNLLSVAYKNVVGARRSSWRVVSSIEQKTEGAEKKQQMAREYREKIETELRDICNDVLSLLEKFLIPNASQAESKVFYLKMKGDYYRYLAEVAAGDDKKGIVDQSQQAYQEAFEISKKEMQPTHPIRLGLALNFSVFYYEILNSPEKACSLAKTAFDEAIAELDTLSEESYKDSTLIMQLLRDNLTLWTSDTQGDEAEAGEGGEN
eIF4E 4G PPI: eIF4E–eIF4G protein interaction inhibitors, primary screen, biochemical, uHTS, TR-FRET, eIF4GI fragment; Eukaryotic translation initiation factor 4E (Mus musculus) + Eukaryotic translation …; TR-FRET eIF4E-eIF4GI(517-606) binding, 2 h; inhibition, % at 21.7 µM; actives 0.37% (n = 220,000);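 further: 0% = full FRET control wells and 100% = background wells lacking eIF4GI fragment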
Active calls of the source: *; . = not tested or not shown; ! = a repeat was not active; [ ] = remark or other dose.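 How the source made its calls, unless noted: active means inhibition above about 30% (limit read from the data); inactive means the rest.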

SMILES	SUMO HTRF inh	NCF1 inh	14-3-3 Bad PPI	eIF4E 4G PPI
CCOc1ccc(NC(=O)CN2CCN(CC(=O)Nc3ccc(Cl)c(C(F)(F)F)c3)CC2)cc1	-25	-7	-4	0
O=C(Oc1ccc(=O)n(-c2ccccc2)n1)c1cccc(Cl)c1	-17	-13	35	33*
CCOC(=O)CN1C(=O)/C(=C2\SC(=S)N(NC(=O)c3cccnc3)C2=O)c2ccccc21	8	.	.	.
Clc1nc(Cl)nc(N(c2ccccc2)c2ccccc2)n1	-4	3	5	19
CCOC(=O)c1cnc2ccc(C(=O)OC)cc2c1Nc1cccc(C(=O)O)c1	8	42*	-15	0
CC(C)C(c1nnnn1C(C)(C)C)N1CCOCC1 (configuration not stated)	24	-16	71*	3
Fc1ccccc1COc1ccc(Br)cc1CNCc1ccncc1	-8	-2	80*	2
CCC(=O)NC(c1ccc(Cl)cc1Cl)c1ccc2cccnc2c1O (configuration not stated)	50*	.	.	.
COc1ccccc1CN1CC(C(=O)NCCCc2ccc(F)cc2)CCC1=O (configuration not stated)	2	.	.	.
COc1cc2[nH]c(C(=O)N3CCN(c4ccccc4F)CC3)cc2c(OC)c1OC	-4	.	.	.
Cc1ccc(OCC(=O)Nc2nnc(C3CCCO3)s2)c(Br)c1 (configuration not stated)	14	-8	-6	1
CSc1nnc(C)c(=O)n1COC(=O)COc1ccc(Cl)cc1	11	4	-5	-3
O=C(CSc1nnc(Cc2ccccc2)n1C1CCCCC1)N1CCOCC1	1	98*	-1	4
COc1ccccc1-c1noc(-c2ccccc2)n1	-2	-13	4	87*
CCOc1cc2c(cc1/C=C/C(=O)O)OC(C)C2 (configuration not stated)	47	-9	10	-10
CC1(C)Cc2c(sc(NC(=O)COc3cccc4ccccc34)c2C#N)C(C)(C)N1	17	51*	-71	-60
CCOC(=O)c1c(NC(=O)c2cc(-c3ccc(Cl)s3)nc3ccccc23)sc(C(N)=O)c1C	34	25	72*[fluorescence artefact?]	16
CC(C)C1=Nc2cccc3cccc(c23)N1	8	150*	38	3
O=C(NCc1ccco1)C1CCCCN1S(=O)(=O)c1ccc(F)cc1 (configuration not stated)	16	-9	0	-6
CCOc1ccc(-c2cc(CCCC(=O)NCc3ccco3)no2)cc1	10	33*	-1	-1
CC1CCN(C(=O)C2CCN(S(=O)(=O)c3ccc(-n4cnnn4)cc3)CC2)CC1	11	.	.	.
CCc1ccc(NC(=O)C(=O)NNC(=O)c2ccc(OC)cc2)cc1	-35	.	.	.
O=C(NN1CC(C(=O)OCc2ccc(Br)cc2)CC1=O)c1ccccc1 (configuration not stated)	-3	.	.	.
COc1cnc(SC)nc1Nc1ccc(C#N)cc1	34	-12	10	-4
COc1ccc(CNC(=O)COC(=O)CCc2c[nH]c3ccccc23)cc1	3	-1	-10	3
SMILES	SUMO HTRF inh	NCF1 inh	14-3-3 Bad PPI	eIF4E 4G PPI
C=CCOc1ccc2cccc(/C=N/NC(=O)c3cc4cc([N+](=O)[O-])ccc4s3)c2c1	-7	41*	17	-16
CCNc1ccc(Br)cc(C(=O)/C=C/c2c(Cl)cccc2Cl)c1=O	15	-5	83*[fluorescence artefact?]	10
O=C(CSc1nc2ccccc2c(=O)n1Cc1ccco1)NCc1ccco1	10	-7	88*[fluorescence artefact?]	10
COc1cc2c(cc1OC)C(c1ccccc1O)N(C1CC(=O)N(c3ccccc3)C1=O)CC2 (configuration not stated)	-1	-4	74*	-3
O=C1/C(=C/C=C/c2ccco2)SC(=S)N1c1ccc(O)cc1	64*	-63	63	37*
CN(C)c1cccc2c(S(=O)(=O)N3CCOCC3)cccc12	31	59*	-2	7
CCCCCCCCCCCC(=O)NC1CCS(=O)(=O)C1 (configuration not stated)	-10	2	-6	-5
